# Measurements from PubChem BioAssay AID720597 (Broad Institute, 2013).
# Measured potencies and affinities stand elsewhere. Calls of active or inactive are those of the source.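 The calls were made as follows: active = fitted half-maximal dose no more than twice the top valid tested dose, for compounds that lower signal; inconclusive = fit invalid, or curve flat with activity between -70 and -30; inactive = potency past limit, curve flat within ±30, or signal increasing.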
# Molecular target: NAD-dependent protein deacylase sirtuin-5, mitochondrial (Homo sapiens) (UniProt Q9NXA8)
# Experiment: SIRT5 deacylase inhibitors, dose response, biochemical, fluorescence imaging, cherry-pick, set 6 (AID 720597);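 also: lower AMC signal can also come from blocking the trypsin step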
# Conditions: Purified SirT5, succinyl-peptide-AMC/trypsin fluorescence; series mostly up to 15 µM
# NAD-dependent protein deacylase sirtuin-5, mitochondrial (Homo sapiens), sequence (Q9NXA8 whole entry, looked up): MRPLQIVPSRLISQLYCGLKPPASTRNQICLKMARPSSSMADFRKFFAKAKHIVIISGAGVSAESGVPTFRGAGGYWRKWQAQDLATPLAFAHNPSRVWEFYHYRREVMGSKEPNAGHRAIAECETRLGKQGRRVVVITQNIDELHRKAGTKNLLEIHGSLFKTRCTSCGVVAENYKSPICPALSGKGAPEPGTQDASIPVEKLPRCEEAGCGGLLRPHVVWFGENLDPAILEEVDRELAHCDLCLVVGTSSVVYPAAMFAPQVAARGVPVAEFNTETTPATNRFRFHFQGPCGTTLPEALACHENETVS
row,Structure (SMILES),outcome
1,C[C@H](CO)N1C[C@H](C)[C@@H](CN(C)Cc2ccccc2)Oc2ccc(N(C)C)cc2C1=O,inactive
2,COCC(=O)N(C)C[C@H]1[C@H](c2ccccc2)[C@@H](CO)N1C(=O)Cc1ccncc1,inactive
3,C[C@H]1CN([C@@H](C)CO)S(=O)(=O)c2ccc(C#Cc3cccc(F)c3)cc2O[C@@H]1CN(C)S(=O)(=O)c1ccccc1F,inactive
4,C[C@H]1CN([C@@H](C)CO)C(=O)c2ccccc2-c2ccccc2CO[C@@H]1CN(C)C(=O)Nc1ccccc1C(F)(F)F,inactive
5,C[C@H]1CN([C@@H](C)CO)C(=O)c2cc(NC(=O)Cc3ccccc3)ccc2O[C@H]1CN(C)Cc1ccc(Oc2ccccc2)cc1,inactive
6,CCCNC(=O)N(C)C[C@H]1Oc2cc(C#CC(C)C)ccc2S(=O)(=O)N([C@H](C)CO)C[C@@H]1C,inactive
7,Cc1ccc(S(=O)(=O)N[C@@H]2C=C[C@H](CC(=O)N3CCN(c4ccccc4)CC3)O[C@@H]2CO)cc1,inactive
8,O=S(=O)(c1ccc(F)cc1)N1CCCCN2[C@H](CO)[C@H](c3ccc(C#CC4CCCC4)cc3)[C@H]2C1,inactive
9,O=C(C[C@H]1CC[C@H](NC(=O)C2CCC2)[C@H](CO)O1)NCc1ccccc1Cl,inactive
10,C[C@H]1CN([C@@H](C)CO)C(=O)c2cc(C#CCN(C)C)cnc2O[C@H]1CN(C)S(=O)(=O)c1ccccc1,inactive
11,COc1ccc(NC(=O)N(C)C[C@H]2Oc3cc(C#CCC(C)C)ccc3S(=O)(=O)N([C@H](C)CO)C[C@H]2C)cc1,inactive
